Assay results taken from PubChem BioAssay (NCI).
The panel holds about 79,000 compounds, 15% with a hit somewhere; the sample as a whole holds those more often. A number with no mark means an inactive call. The source made the active and inactive calls. Cut-off read from the data, not from the text of the source: active = growth inhibition above about 70%; inactive = the rest.

What was measured:
[1] = NCI Yeast Anticancer Drug Screen. Data for the rad50 strain (AID 155);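 note: 0% = growth of vehicle-only cultures of the same strain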; conditions: S. cerevisiae rad50 strain growth inhibition; at 50.0 µM; stronger effect = higher value
Outline: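 Readout: growth inhibition relative to vehicle-treated cultures. Compound exposure was carried out in a genetically defined yeast strain deficient in DNA damage repair.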

[2] = NCI Yeast Anticancer Drug Screen. Data for the mec2-1 strain (AID 157); conditions: S. cerevisiae mec2-1 strain, at 50.0 µM, stronger effect = higher value
Outline: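 Cells of the genetically defined mec2-1 yeast strain are incubated with test compound. Inhibition of growth is calculated against vehicle-treated controls.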

[3] = NCI Yeast Anticancer Drug Screen. Data for the sgs1 mgt1 strain (AID 161);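 note: 0% = growth of cultures given vehicle only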; conditions: S. cerevisiae sgs1 mgt1 strain, at 50.0 µM, stronger effect = higher value
Outline: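 Genetically altered yeast, compound exposure, growth inhibition relative to vehicle.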

[4] = NCI Yeast Anticancer Drug Screen. Data for the cln2 rad14 strain (AID 165);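 note: 0% = growth equal to vehicle treated cultures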; conditions: S. cerevisiae cln2 rad14 strain, at 50.0 µM, stronger effect = higher value
Outline: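 The screen exposed genetically defined yeast (cln2 rad14) to test compounds and scored growth inhibition relative to vehicle-treated controls.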

[5] = NCI Yeast Anticancer Drug Screen. Data for the bub3 strain (AID 167); conditions: S. cerevisiae bub3 mutant strain, at 50.0 µM, stronger effect = higher value
Outline: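 Readout: yeast growth inhibition, expressed relative to vehicle-only wells. The test organism is a mutant strain from a panel with lesions in DNA repair or checkpoint genes.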

[6] = NCI Yeast Anticancer Drug Screen. Data for the mlh1 rad18 strain (AID 175); conditions: S. cerevisiae mlh1 rad18 strain growth inhibition; at 50.0 µM; stronger effect = higher value
Outline: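 Compound-treated yeast growth, normalised to vehicle controls. Strain bears defined DNA repair mutations.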

SMILES	growth inhibition [1]	growth inhibition [2]	growth inhibition [3]	growth inhibition [4]	growth inhibition [5]	growth inhibition [6]
Fc1cccc2cccnc12	0.05%	-4.45%	11.2%	5.65%	12.7%	7.4%
CCCCCCOC(=O)/C=C1/OC(=O)c2ccccc21	-12.2%	-15.5%	2.15%	-60.5%	11.4%	-16.4%
NC(=O)c1cc(Br)ccc1O	11.2%	-12.7%	6.9%	8.9%	-19.4%	17.2%
CC(C)CC(N)C(=O)OCN1C(=O)C2C3C=CC(C2C1=O)C1C2C(=O)N(COC(=O)C(N)CC(C)C)C(=O)C2C31 (stereo unspecified)	16.1%	15.6%	5.05%	36.5%	-0.05%	9.7%
CC(C)c1cccc(C(C)C)c1N1C(=O)C(=O)C(c2nc3ccccc3s2)C(=O)C1=O	-11.7%	-17.1%	-7.65%	-10%	1.55%	-12.2%
CCCNC(=O)N(CCN(C)C)S(=O)(=O)c1ccc(Cl)cc1	-38.9%	-6.75%	-13.6%	-18.9%	-21.1%	-17.4%
CCOC1(NC(=O)N(C)C)C2CCCC21 (stereo unspecified)	3.4%	-4.15%	-0.1%	-29.9%	2.1%	-6.5%
O=NC1C2CCC(C2)C1N=O.[Co].[c-]1[c-][c-][cH-][c-]1 (stereo unspecified)	9.4%	6.45%	4.7%	20.4%	13.6%	27.9%
CCCCCCCCCCCCCCCC(C)O (stereo unspecified)	-45.8%	-35.8%	-20.1%	-35.6%	-43.5%	-34.8%
CC(C)(C)NC(=O)NCCCl	1%	-11.4%	-2.45%	-33.9%	2.95%	5.35%
O=C(Nc1cc(C(=O)Nc2cccc(S(=O)(=O)O)c2)cc(C(=O)Nc2cccc(S(=O)(=O)O)c2)c1)c1cccc(C(=O)Nc2cc(C(=O)Nc3cccc(S(=O)(=O)O)c3)cc(C(=O)Nc3cccc(S(=O)(=O)O)c3)c2)c1	-0.1%	-0.1%	-15.4%	3.4%	4.8%	-5.55%
C/C(CC(=O)Nc1cc(Cl)c(Cl)cc1Cl)=N\NC(N)=O	28.8%	11.7%	1.55%	24.4%	30.3%	19.4%
CCCCNCC#N	20.4%	-10.7%	-0.85%	7.4%	5.15%	3.95%
O=C1/C(=C/c2ccc3c(c2)CCC3)Cc2cc3c(cc21)CCC3	-10%	11.7%	-23.4%	21.4%	-1.15%	4.75%
CCN1C(=O)NC(C)(c2ccccc2)C1=O (stereo unspecified)	-2.9%	3.35%	-3.45%	-11.3%	10.1%	2.1%
CC1(C)OC2OC(C3CC3)C(OCc3ccccc3)C2O1 (stereo unspecified)	-4.35%	-1.05%	-7.55%	-16%	-10.7%	-6.5%
CN(C)CC1CCC(CN(C)C)C(=O)C1=O (stereo unspecified)	-36%	-39.4%	-64.5%	-14.7%	-31.3%	-31.3%
C=CCOCn1ccc(NC(=O)c2ccccc2)nc1=O	-58%	-57.1%	-37%	-3.15%	-8.4%	-22.3%
c1cncc(CNc2ncn[nH]2)c1	-2.5%	8.3%	-24.1%	-50.3%	-24.9%	-29.8%
C(=N/Nc1ccncc1)/c1ccc2ccccc2n1	-1.8%	-22.6%	-11.4%	-26.9%	-7.65%	4.05%
COC(=O)C1C2C=CC(C1C(=O)O)C1C(Br)=C(Br)C21 (stereo unspecified)	20.4%	10.9%	-8.05%	-10.1%	1.9%	-8.45%

SMILES	growth inhibition [1]	growth inhibition [2]	growth inhibition [3]	growth inhibition [4]	growth inhibition [5]	growth inhibition [6]
CC(O)CCC(O)CCCO (stereo unspecified)	7.8%	-10.7%	8.4%	-17.1%	4.65%	-11.7%
NC(=O)C1(C(N)=O)CC1	11.4%	4.55%	-14.5%	-0.05%	-3.75%	5.1%
CCOC(=O)C(C(C)=O)C(c1ccc(N(C)C)cc1)c1ccc(N(C)C)cc1 (stereo unspecified)	4%	-4.35%	-6.6%	-2.4%	3.95%	-3.4%
O=C1C=CC(=O)c2c(Cl)ccc(O)c21	-16.9%	-30.6%	-20.4%	10.1%	-20.2%	-8.7%
CCOP(=O)(OCC)C1(O)CC(n2cc(C)c(=O)[nH]c2=O)OC1CO (stereo unspecified)	7.3%	59.1%	-15.2%	27.1%	-5.05%	-37.7%
CCCCCSC1CCCC1	35%	-10%	7.65%	-2.2%	9.5%	28.7%
O=C1CN(C2CCCCC2)CC(=O)N2C(c3ccccc3)CCCN12 (stereo unspecified)	3.3%	-5.4%	14.7%	11.8%	0.55%	-1.85%
O=CC1(CCc2ccccc2)NC(=O)NC1=O (stereo unspecified)	5.3%	11.2%	2.55%	-18.9%	-0.4%	1.25%
O=[N+]([O-])c1ccc(OP(=O)(O)O)cc1	-5.9%	13.3%	-9.85%	20.2%	8.95%	-10.2%
CC(C)N1C(=O)NC(=O)C12CCN(Cc1ccccc1)CC2	-1.5%	-1.65%	-5.9%	-1.7%	11.6%	-13.7%
CC1(C)C2CCC1(CC(=O)O)C(O)C2=O (stereo unspecified)	-13.3%	-23.2%	-14.6%	-12.6%	-4.6%	-5.45%
C1CSCCSCCCSC2CCCCC2SC1 (stereo unspecified)	22.1%	-0.3%	-8.35%	17.4%	5%	2.15%
O=c1cc(-c2cccc(OC(F)(F)F)c2)[nH]c2cc3c(cc12)OCO3	-6.25%	2.75%	-5.05%	13.8%	19.7%	-24.2%
CC(=O)Nc1ccc(NC(=O)Nc2cccc(C(C)=O)c2)cc1	7.3%	27.2%	9.35%	0.3%	22.6%	28.6%
CCC(C(O)c1ccc(Cl)cc1)C(O)(C(F)(F)F)C(F)(F)F (stereo unspecified)	99.4% (active)	99.5% (active)	99.6% (active)	99.5% (active)	99.3% (active)	99.4% (active)
CCN(CC)CCNc1ncnc2c1cnn2C	7.7%	1.8%	-17.9%	-4.5%	-20.9%	-8.9%
O=C1Oc2ccccc2C(=O)C1=S1CCCC1	6.9%	12.1%	9.3%	18.6%	9.05%	14.6%
CCCCOC(=O)C(C)OC(=O)OC (stereo unspecified)	-21.1%	-13%	-2.25%	-28.8%	-15.7%	8%
CC1(C)N=C(C(N)=O)c2ncn(CCCO)c2N1	-13.5%	-12.6%	-48.4%	23.2%	-0.35%	-6.8%
CCC(=O)C12CCCC1=NC(=N)N=C2C1=NC(=N)N=C2CCCC21C(=O)CC (stereo unspecified)	-10.3%	12.4%	-14.2%	2.75%	-1.7%	5.2%
